Laboratory results: PubChem BioAssay (NCI)
This is part of a sample that, as a whole, favours compounds with a hit. Of some 79,000 tested, about 15% had one in any assay. Activity calls are given as the source filed them. Rule as the data show it: active = growth inhibition above about 70%; inactive = the rest.

Key:
[1] = NCI Yeast Anticancer Drug Screen. Data for the rad52 strain (AID 147);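 also: 0% = growth of vehicle-treated control cultures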; conditions: S. cerevisiae rad52 mutant growth inhibition, stronger effect = higher value
In short: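 Growth of repair-deficient yeast cells was compared between compound-treated and vehicle-treated cultures to give percent inhibition.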

[2] = NCI Yeast Anticancer Drug Screen. Data for the wt1 strain (AID 149);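 also: 0% = growth of vehicle-treated wt1 cultures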; conditions: S. cerevisiae wt1 strain (SPY 50644) growth inhibition, stronger effect = higher value
In short: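 Growth inhibition read against vehicle controls after compound exposure of the wt1 yeast strain.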

[3] = NCI Yeast Anticancer Drug Screen. Data for the rad50EPP+ strain (AID 151);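 also: 0% = growth of vehicle-treated control cultures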; conditions: S. cerevisiae rad50 mutant strain, stronger effect = higher value
In short: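 Measured: growth inhibition of rad50EPP+ yeast. Reference: vehicle-treated controls. Screen uses strains with defined genetic alterations in DNA damage repair or cell cycle control.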

[4] = NCI Yeast Anticancer Drug Screen. Data for the mgt1 strain (AID 153); conditions: S. cerevisiae mgt1 mutant growth inhibition, stronger effect = higher value
In short: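 Compounds were applied to mgt1 mutant yeast, and growth was then compared against vehicle-treated control cultures to give percent inhibition.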

[5] = NCI Yeast Anticancer Drug Screen. Data for the rad50 strain (AID 155);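 also: 0% = growth of vehicle-only cultures of the same strain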; conditions: S. cerevisiae rad50 strain growth inhibition, stronger effect = higher value
In short: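 Readout: growth inhibition relative to vehicle-treated cultures. Compound exposure was carried out in a genetically defined yeast strain deficient in DNA damage repair.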

[6] = NCI Yeast Anticancer Drug Screen. Data for the mec2-1 strain (AID 157); conditions: S. cerevisiae mec2-1 strain, stronger effect = higher value
In short: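 Compounds were applied to mec2-1 yeast cells. Their growth was then compared with that of vehicle-treated cultures to give growth inhibition.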

[7] = NCI Yeast Anticancer Drug Screen. Data for the sgs1 mgt1 strain (AID 161);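 also: 0% = growth of cultures given vehicle only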; conditions: S. cerevisiae sgs1 mgt1 strain, stronger effect = higher value
In short: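 Percent growth inhibition was derived by comparing compound-exposed mutant yeast with vehicle-exposed cultures. The strain carries alterations in DNA damage repair.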

[8] = NCI Yeast Anticancer Drug Screen. Data for the CLN2oe strain (AID 163);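 also: 0% = growth of vehicle-only control cultures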; conditions: S. cerevisiae CLN2oe strain, stronger effect = higher value
In short: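 Cells of an engineered yeast line with disturbed cell-cycle regulation are treated with compound. Inhibition of growth is then calculated relative to the vehicle-treated reference.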

[9] = NCI Yeast Anticancer Drug Screen. Data for the cln2 rad14 strain (AID 165);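 also: 0% = growth equal to vehicle treated cultures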; conditions: S. cerevisiae cln2 rad14 strain, stronger effect = higher value
In short: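 Strain: cln2 rad14 yeast, altered in cell cycle control and DNA damage repair. Read-out: growth inhibition vs vehicle.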

[10] = NCI Yeast Anticancer Drug Screen. Data for the bub3 strain (AID 167); conditions: S. cerevisiae bub3 mutant strain, stronger effect = higher value
In short: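 Readout: yeast growth inhibition, expressed relative to vehicle-only wells. The test organism is a mutant strain from a panel with lesions in DNA repair or checkpoint genes.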

[11] = NCI Yeast Anticancer Drug Screen. Data for the wt2 strain (AID 169);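 also: 0% = growth of vehicle-treated yeast cultures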; conditions: S. cerevisiae wt2 strain growth inhibition, stronger effect = higher value
In short: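 Growth of compound-treated yeast is measured and expressed as inhibition relative to vehicle-only controls.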

[12] = NCI Yeast Anticancer Drug Screen. Data for the mlh1 strain (AID 171);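 also: 0% = growth of vehicle-treated control cultures of the same strain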; conditions: S. cerevisiae mlh1 strain growth inhibition, stronger effect = higher value
In short: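 Test agents were incubated with yeast bearing a defined DNA damage repair or cell cycle control alteration; values are growth inhibition normalised to vehicle-treated cultures.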

[13] = NCI Yeast Anticancer Drug Screen. Data for the sgs1 strain (AID 173);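 also: 0% = growth of vehicle-only control cultures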; conditions: S. cerevisiae sgs1 mutant, stronger effect = higher value
In short: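 Strain with an altered DNA repair or cell cycle pathway exposed to compound. Growth then measured. Value = inhibition versus vehicle control.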

[14] = NCI Yeast Anticancer Drug Screen. Data for the mlh1 rad18 strain (AID 175); conditions: S. cerevisiae mlh1 rad18 strain growth inhibition, stronger effect = higher value
In short: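 A repair-deficient yeast strain is exposed to test compound, and growth is scored relative to vehicle-treated controls.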

[15] = NCI Yeast Anticancer Drug Screen. Data for the rad14 strain (AID 159);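 also: 0% = growth of vehicle-treated control cultures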; conditions: S. cerevisiae rad14 strain growth inhibition, stronger effect = higher value
In short: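 Growth inhibition vs vehicle controls; genetically altered yeast strain (DNA damage repair defect) treated with test compounds.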

[16] = NCI Yeast Anticancer Drug Screen. Data for the rad18 strain (AID 177); conditions: S. cerevisiae rad18 mutant growth inhibition, stronger effect = higher value
In short: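 DNA-repair-defective yeast; compound treatment; growth inhibition scored against vehicle.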

[17] = at 5.0 µM (retest, dose inferred, filed as 0.5)
[18] = at 50.0 µM (retest, dose inferred, filed as 5.0)

Measured: growth inhibition

C[C@]12CC[C@H](O)CC1=CC[C@@H]1C2CC[C@]2(C)C(=O)NC(=O)CC12 (stereo partly drawn)
inactive: [1]; at 1.2 µM -27% | [1]; at 3.7 µM -23% | [1]; at 11.0 µM -17% | [1]; at 33.0 µM 58% | [2]; at 1.2 µM -22% | [2]; at 3.7 µM -24% | [2]; at 11.0 µM -21% | [2]; at 33.0 µM 55% | [3]; at 1.2 µM -33% | [3]; at 3.7 µM -19% | [3]; at 11.0 µM 18% | [4]; at 1.2 µM -41% | [4]; at 3.7 µM -16% | [5]; at 1.2 µM -16% | [5]; at 3.7 µM -19% | [5]; [17] -4% | [5]; at 11.0 µM -13% | [5]; at 33.0 µM 53% | [5]; [18] 69% | [6]; at 1.2 µM -23% | [6]; at 3.7 µM -24% | [6]; [17] -39% | [6]; at 11.0 µM -27% | [6]; at 33.0 µM 14% | [7]; [17] 33% | [8]; at 1.2 µM -36% | [8]; at 3.7 µM -45% | [8]; at 11.0 µM -48% | [8]; at 33.0 µM 67% | [9]; [17] 1% | [10]; at 1.2 µM -23% | [10]; at 3.7 µM -15% | [10]; [17] -4% | [10]; at 11.0 µM -12% | [10]; at 33.0 µM 60% | [11]; at 1.2 µM -14% | [11]; at 3.7 µM 27% | [12]; at 1.2 µM -33% | [12]; at 3.7 µM -3% | [13]; at 1.2 µM 17% | [13]; at 3.7 µM 45% | [14]; [17] -25%
active: [1]; at 100.0 µM 85% | [2]; at 100.0 µM 84% | [3]; at 33.0 µM 74% | [3]; at 100.0 µM 93% | [4]; at 11.0 µM 79% | [4]; at 33.0 µM 94% | [4]; at 100.0 µM 96% | [5]; at 50.0 µM 82.4% | [5]; at 100.0 µM 88% | [6]; [18] 82% | [6]; at 50.0 µM 77.9% | [6]; at 100.0 µM 83% | [7]; [18] 94% | [7]; at 50.0 µM 91.8% | [8]; at 100.0 µM 91% | [9]; [18] 80% | [9]; at 50.0 µM 84.7% | [10]; [18] 90% | [10]; at 50.0 µM 80% | [10]; at 100.0 µM 86% | [11]; at 11.0 µM 78% | [11]; at 33.0 µM 94% | [11]; at 100.0 µM 97% | [12]; at 11.0 µM 71% | [12]; at 33.0 µM 94% | [12]; at 100.0 µM 96% | [13]; at 11.0 µM 90% | [13]; at 33.0 µM 96% | [13]; at 100.0 µM 97% | [14]; [18] 82% | [14]; at 50.0 µM 70.3%

CCOC(=O)C(C(=O)OCC)=P(c1ccccc1)(c1ccccc1)c1ccccc1
inactive: [1]; at 1.2 µM 0% | [1]; at 3.7 µM 0% | [1]; at 11.0 µM 2% | [1]; at 33.0 µM 0% | [2]; at 1.2 µM 0% | [2]; at 3.7 µM 1% | [2]; at 11.0 µM 1% | [2]; at 33.0 µM -3% | [3]; at 1.2 µM -2% | [3]; at 3.7 µM -3% | [3]; at 11.0 µM -2% | [3]; at 33.0 µM -1% | [3]; at 100.0 µM 3% | [4]; at 1.2 µM 0% | [4]; at 3.7 µM 3% | [4]; at 11.0 µM 1% | [4]; at 33.0 µM -6% | [5]; at 1.2 µM -58% | [5]; at 3.7 µM 0% | [5]; [17] -2% | [5]; at 11.0 µM -3% | [5]; at 33.0 µM -3% | [5]; [18] 36% | [5]; at 50.0 µM 12.4% | [6]; at 1.2 µM 0% | [6]; at 3.7 µM -1% | [6]; [17] 1% | [6]; at 11.0 µM 0% | [6]; at 33.0 µM 0% | [6]; [18] 16% | [6]; at 50.0 µM 12.1% | [15]; at 1.2 µM 0% | [15]; at 3.7 µM 2% | [15]; at 11.0 µM 5% | [15]; at 33.0 µM 6% | [7]; [17] -10% | [7]; [18] 60% | [7]; at 50.0 µM 47% | [8]; at 1.2 µM 0% | [8]; at 3.7 µM -1% | [8]; at 11.0 µM -1% | [8]; at 33.0 µM -2% | [9]; [17] 0% | [9]; [18] -3% | [9]; at 50.0 µM -2.05% | [11]; at 1.2 µM -2% | [11]; at 3.7 µM -3% | [11]; at 11.0 µM -4% | [11]; at 33.0 µM -9% | [12]; at 1.2 µM 1% | [12]; at 3.7 µM -2% | [12]; at 11.0 µM 0% | [12]; at 33.0 µM 1% | [13]; at 1.2 µM 0% | [13]; at 3.7 µM 0% | [13]; at 11.0 µM 0% | [13]; at 33.0 µM 4% | [14]; [17] 0% | [14]; [18] 26% | [14]; at 50.0 µM 21.1% | [16]; at 1.2 µM 1% | [16]; at 3.7 µM 7% | [16]; at 11.0 µM 16% | [16]; at 33.0 µM 12%
active: [1]; at 100.0 µM 95% | [2]; at 100.0 µM 93% | [4]; at 100.0 µM 78% | [5]; at 100.0 µM 96% | [6]; at 100.0 µM 98% | [15]; at 100.0 µM 93% | [8]; at 100.0 µM 84% | [11]; at 100.0 µM 95% | [12]; at 100.0 µM 92% | [13]; at 100.0 µM 94% | [16]; at 100.0 µM 95%
